Data: PubChem BioAssay AID929 (National Center for Advancing Translational Sciences (NCATS), 2007)
Some of the results follow. Inconclusive results are not listed. Calls of active or inactive are those of the source. Calls follow the shape of the dose curve; as a rule, active = well fitted inhibition curve with a large enough effect in the main read-out, with a control signal flat; inconclusive = small, poorly fitted or top-dose-only effect, or a change in a side signal; inactive = no such curve, though single readings can be large or run the other way.

Target: Caspase-1 (Homo sapiens) (UniProt P29466)
Sequence (P29466 120-297 limits assumed): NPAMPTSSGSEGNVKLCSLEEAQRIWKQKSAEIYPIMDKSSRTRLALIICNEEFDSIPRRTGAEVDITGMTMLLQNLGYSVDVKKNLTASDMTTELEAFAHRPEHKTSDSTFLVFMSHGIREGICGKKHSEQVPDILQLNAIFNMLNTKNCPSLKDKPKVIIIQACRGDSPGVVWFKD
Sequence (P29466 317-404 limits assumed): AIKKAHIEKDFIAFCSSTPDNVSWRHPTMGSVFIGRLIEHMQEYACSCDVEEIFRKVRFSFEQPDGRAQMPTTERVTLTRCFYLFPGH
Assay: Concentration-Response Counterscreen for Redox Active Inhibitors of Caspase-1: Cysteine
Details: recombinant caspase-1, fluorogenic substrate, cysteine buffer; series mostly up to 57.5 µM
Source text: NIH Molecular Libraries Screening Centers Network [MLSCN]
NIH Chemical Genomics Center [NCGC]
PI Name: Dr. James Wells,
Dr. Enrique Perez-Paya, Dr.Janice Williams, Dr. Dennis Wolan, a person
The caspases (Cysteine Aspartyl Protease) comprise a related family of 14 dimeric proteases that are critical mediators of apoptosis (programmed cell death) and inflammation. The caspases represent an important class of drug targets for stroke, ischemia, cancer and inflammatory diseases. […] One goal of this project was to identify compounds that act as allosteric inhibitors via stabilizing the procaspase form of the enzyme. […]
The biochemical assay was configured using purified caspase 1 at a high enzyme concentration to promote formation of the homodimers and thus facilitate the identification of allosteric inhibitors. […] After initiation of the assay with substrate the plates were rapidly read using an automated robotic system (Kalypsys, Inc.) to maintain consistent timing. […] Product formation was also measured after 1 hour. […]
Caspase 1 was prepared in buffer (50 mM HEPES pH 7.5, 50 mM KCl, 200 mM NaCl, 10 mM Cys (Aldrich cat# 861677), 0.1% CHAPS) at a concentration of 66.6 nM and 3 uL was dispensed to all wells using black solid Kalypsys 1536-well plates. […] The plates were then exposed using 405 nm excitation/520 nm emission filters for 4 sec and read at 20 sec intervals for 3 min. […]

SMILES | outcome
Cc1nc2c(C(=O)NCc3ccc4c(c3)OCO4)c[nH]n2c(=O)c1Cc1ccccc1F | inactive
